BAZ2B block: blocks human BAZ2B; Q9UIF8; AlphaScreen BAZ2B-H3K14Ac peptide displacement; Potency, µM (highest dose often 114 µM), for inactives: at the highest dose activity change, negative = inhibition, actives largely listed as inhibitors; 4.4% of 360,000 active; further: on the % scale 0 is the no-effect control and ±100 the full control effect; nearly all actives have a fitted effect of over 60% in size
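Compounds, titrated to a top concentration of 110 uM, were incubated 30 min at room temperature with preformed BAZ2B/acetyl-K14 H3 peptide complex (50 nM each). Proximity signal was measured by AlphaScreen after 20 min with beads.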
HP1b binding inh: inhibitors of HP1-beta chromodomain binding to methylated histone tails; AlphaScreen HP1-beta / biotin-H3K9me3 peptide binding; Potency, µM (titrated, usually from 114 µM), inactives show top-dose activity change, negative = inhibition, hits mostly inhibitors; P83916; 0.56% of 390,000 active; further: nearly all actives have a fitted effect of over 70% in size
Target sequence (P83916 whole entry, looked up): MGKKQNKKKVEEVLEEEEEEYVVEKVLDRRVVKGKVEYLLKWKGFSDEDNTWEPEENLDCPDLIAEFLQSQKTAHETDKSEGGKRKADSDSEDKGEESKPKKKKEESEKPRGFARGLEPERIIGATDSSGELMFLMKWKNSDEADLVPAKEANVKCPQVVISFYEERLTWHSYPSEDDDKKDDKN
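AlphaScreen: HP1-beta (50 nM) preformed 30 min with biotin-H3(1-18)K9me3 peptide (50 nM) in PBS pH 7.4, 0.01% Tween-20. Compound added for 30 min at RT, then streptavidin donor/nickel chelate acceptor beads (10 ug/mL) for 30 min.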
L3MBTL1 inh: L3MBTL1 (human) inhibition. Q9Y468. AlphaScreen L3MBTL1–H3K9me1 peptide binding. Potency, µM (doses to about 57.1 µM), for the others: at the top dose activity, negative = inhibition, usual class: inhibitors. 0.66% of 230,000 active. AID 485360; further: on the % scale 0 is the no-effect control and ±100 the full control effect; nearly all actives have a fitted effect of over 60% in size
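AlphaScreen proximity signal between nickel-chelate acceptor and streptavidin donor beads (final 10 ug/mL) reports binding of 50 nM L3MBTL1 to 75 nM biotin-H3 K9me1 peptide; complex incubated with compounds 30 min at room temperature; cefsulodin titration as control.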
Sfp inh: inhibitors of Bacillus subtilis Sfp phosphopantetheinyl transferase | Biochemical Sfp PPTase activity, qHTS | Potency, µM, without a hit: largest response in the series, negative = inhibition, hits mostly inhibitors | Q9F4F7 | 3.5% of 310,000 active;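 further: the enzyme is Sfp with the accession as filed and its product quenches rhodamine fluorescence; 0% = enzyme reaction without inhibitor and -100% = no enzyme wells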
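Compounds were incubated with enzyme (final 15 nM) for 15 min at room temperature before substrate addition started the reaction. Fluorescence at 525 nm excitation, 598 nm emission was recorded immediately and after 30 minutes.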
JMJD2A Tudor: blocks the human JMJD2A Tudor domain; 4.4% of 390,000 active; Potency, µM (doses to about 114 µM), without a hit: at the highest dose activity change, negative = inhibition, hits mostly inhibitors; O75164; AlphaScreen JMJD2A-Tudor / H3K4me3 peptide binding; further: on the % scale 0 is the no-effect control and ±100 the full control effect; nearly all actives have a fitted effect of over 50% in size
G9a inh: inhibitors of human histone lysine methyltransferase G9a; Potency, µM (titrated, usually from 102 µM), for the others: at the highest dose activity, negative = inhibition, usual class: inhibitors; 8.8% of 350,000 active; Q96KQ7; AID 504332; G9a H3K9 monomethylation, AlphaScreen, 2 h; further: on the % scale 0 is the no-effect control and ±100 the full control effect; nearly all actives have a fitted effect of over 75% in size
Target sequence (Q96KQ7 913-1193 limits assumed): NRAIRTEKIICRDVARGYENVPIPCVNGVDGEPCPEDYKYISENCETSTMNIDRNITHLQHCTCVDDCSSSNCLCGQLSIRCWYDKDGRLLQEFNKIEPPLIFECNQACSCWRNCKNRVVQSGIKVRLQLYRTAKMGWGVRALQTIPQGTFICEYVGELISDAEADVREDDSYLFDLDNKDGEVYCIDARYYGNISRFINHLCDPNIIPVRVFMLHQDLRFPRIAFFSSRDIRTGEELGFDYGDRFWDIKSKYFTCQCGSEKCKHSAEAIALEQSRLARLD
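Using a bead-based AlphaScreen, monomethylated H3K9 product from 2 h room-temperature reactions (G9a 20 nM, peptide 500 nM, SAM 20 uM) was detected with 0.5 ug/mL rabbit anti-H3K9me1 antibody.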
Starred values were filed as active, the others as inactive; ! = a repeat was not active; [ ] = remark or other dose. Hits are enriched below; roughly 12% of the tested compounds scored in any of these assays. The call rests on the fitted dose curve; in most records, active means well fitted curve in the direction sought with a large enough effect; inconclusive means small, poorly fitted or top-dose-only effect, or another doubt; inactive means no such curve, though single readings can be large; an effect the other way counts as inactive or inconclusive. Potency means the concentration at half of the fitted maximal effect.

CCn1nnnc1NC(=O)c1cc(OC)c(OC)c(OC)c1 was read as BAZ2B block -18%, HP1b binding inh 8%, L3MBTL1 inh 3%, Sfp inh 16%, JMJD2A Tudor 79µM* and G9a inh 2%.
`CCC(C)NC(=O)CN1C(=O)c2cccc3cccc1c23` (centres undefined) gave BAZ2B block -2%, HP1b binding inh 35%, L3MBTL1 inh 8%, Sfp inh 4%, JMJD2A Tudor -11% and G9a inh 12%.
`Clc1ccc(-n2c(Cc3ccccc3)nnc2SCc2nc(-c3cccs3)no2)cc1` gave BAZ2B block -16%, HP1b binding inh 44%, JMJD2A Tudor -24% and G9a inh -14%[59 µM].
Screening COc1ccc(C(=O)C(OC(=O)CNC(=O)c2ccco2)c2ccccc2)cc1 (centres undefined) returned BAZ2B block -38%[57.1 µM], HP1b binding inh 8%, L3MBTL1 inh -9%, Sfp inh 79µM*, JMJD2A Tudor -16% and G9a inh 50µM*.
Screening COc1ccc(OC)c(CCNC(=O)c2cnn(-c3ccccc3)c2-n2cccc2)c1 returned BAZ2B block -39%, HP1b binding inh -2%, JMJD2A Tudor inconclusive and G9a inh -8%[59 µM].
For O=C(NCc1n[nH]c(=S)n1-c1ccccc1)c1ccco1 the results were BAZ2B block 8%, HP1b binding inh 27%, L3MBTL1 inh 0%, Sfp inh inconclusive, JMJD2A Tudor 16µM* and G9a inh 8.9µM*.
For CCCNc1c(N)n(-c2ccccc2)c(=O)[nH]c1=O the results were BAZ2B block 56µM*, HP1b binding inh 14%, Sfp inh -11%, JMJD2A Tudor inconclusive and G9a inh 35µM*.
For Cc1cc(-c2csc(N)n2)c(C)n1Cc1ccco1 the results were BAZ2B block inconclusive, HP1b binding inh 5%, Sfp inh 50µM*, JMJD2A Tudor inconclusive and G9a inh 18µM*.
O=C(Cn1nnc(-c2ccccc2)n1)N=Nc1c(O)[nH]c2ccccc12 was read as BAZ2B block -3%, HP1b binding inh 14%, Sfp inh 89µM*, JMJD2A Tudor -16% and G9a inh -1%[59 µM].
For CC1(C)CC(=O)c2sc(NS(=O)(=O)Cc3ccccc3)nc2C1 the results were BAZ2B block 4%, HP1b binding inh -13%, L3MBTL1 inh -26%[11.4 µM], Sfp inh 2%, JMJD2A Tudor -28% and G9a inh 11µM*.
For CCOC(=O)c1c(-c2ccccc2)csc1NC(=O)c1cc(S(=O)(=O)N2CCOCC2)ccc1C the results were BAZ2B block 2%, HP1b binding inh inconclusive, L3MBTL1 inh -1%, Sfp inh inconclusive, JMJD2A Tudor -11% and G9a inh 32µM*.
For CC(C)Nc1nc(NC(C)C)nc(NS(=O)(=O)c2ccc(N)cc2)n1 the results were BAZ2B block 10%, HP1b binding inh 22%, L3MBTL1 inh inconclusive, Sfp inh 7%, JMJD2A Tudor 9% and G9a inh -22%[59 µM].
For O=C(/C=C/c1cccc(OCc2ccccc2)c1)c1cccnc1 the results were BAZ2B block -10%, HP1b binding inh 35%, L3MBTL1 inh -13%, Sfp inh 50µM*, JMJD2A Tudor -27% and G9a inh inconclusive.
Screening CCOC(=O)c1c(C)sc(-c2c(-c3ccccc3)[nH]c3[nH]c(=O)[nH]c(=O)c23)c1O returned BAZ2B block inconclusive, HP1b binding inh -11%, JMJD2A Tudor -26% and G9a inh inconclusive.
For c1ccc2[nH]c(-c3ccnc4ccccc34)nc2c1 the results were BAZ2B block inconclusive, HP1b binding inh 40%, L3MBTL1 inh 0%, Sfp inh 79µM*!, JMJD2A Tudor -13% and G9a inh 8.9µM*!.
Screening CCCCC(C)(C)[C@H](O)/C=C/[C@H]1[C@H](O)CC(=O)[C@@H]1C/C=C\CCCC(=O)O returned Sfp inh 9% and G9a inh 30%[59 µM].
`Cc1ccc(S(=O)(=O)NN2C(=O)/C(=C/c3cccn3C)SC2=S)cc1` gave BAZ2B block 50µM*, L3MBTL1 inh -10%, Sfp inh -17% and G9a inh 45µM*.
Screening CC(=O)Nc1nnc(SCC(=O)c2ccc3c(c2)Cc2ccccc2-3)s1 returned BAZ2B block 6%, HP1b binding inh 22%, L3MBTL1 inh 1%, Sfp inh -7%, JMJD2A Tudor -1% and G9a inh -7%[59 µM].
For NC(=O)NC(=O)COC(=O)c1ccc(Cl)c(S(=O)(=O)N(Cc2ccccc2)c2ccc(Cl)cc2)c1 the results were BAZ2B block -32%, HP1b binding inh 5%, L3MBTL1 inh -11%, Sfp inh 28%, JMJD2A Tudor -18% and G9a inh 3%[59 µM].
`NS(=O)(=O)c1ccc(NC(=O)CSc2ccccn2)cc1` gave BAZ2B block 2%, HP1b binding inh 32%, L3MBTL1 inh -1%, Sfp inh 79µM*, JMJD2A Tudor -1% and G9a inh -48%[59 µM].
CC(C)c1ccc(Nc2c(-c3ccsc3)nc3ccc(Cl)cn23)cc1 was read as BAZ2B block inconclusive, HP1b binding inh 28%, JMJD2A Tudor -3% and G9a inh -34%[59 µM].
CCCCn1c(N)c(Sc2ccccc2[N+](=O)[O-])c(=O)[nH]c1=O was read as BAZ2B block -7%, HP1b binding inh 27%, Sfp inh 12%, JMJD2A Tudor -3% and G9a inh -5%[12.7 µM].
For Cc1ccc(CNC(=O)c2c(-c3ccc(F)cc3F)noc2C)o1 the results were BAZ2B block -1%, HP1b binding inh 17%[57 µM], JMJD2A Tudor -3% and G9a inh -1%[59 µM].
`Cc1ccc(NC(=O)CS(=O)CC(=O)NCCCN(C)c2ccccc2)cc1` (centres undefined) gave BAZ2B block 9%, HP1b binding inh 10%, L3MBTL1 inh -15%, Sfp inh -18%, JMJD2A Tudor -10% and G9a inh 40µM*.
For COc1ccc(NC(=O)CN(C)S(=O)(=O)c2ccc3nc(C)sc3c2)cc1 the results were BAZ2B block -3%, HP1b binding inh 42%, JMJD2A Tudor -16% and G9a inh 5%[59 µM].
Screening O=C(O)C1Nc2c(O)cccc2C2C=CCC12 (centres undefined) returned BAZ2B block 1.6µM*, HP1b binding inh 28µM*, L3MBTL1 inh 1µM*, Sfp inh -19%, JMJD2A Tudor 2.5µM* and G9a inh 10µM*.
COc1ccc(C)cc1Nc1ncnc2c1c(-c1ccccc1)cn2-c1ccc(C)cc1 was read as BAZ2B block -19%, HP1b binding inh 28%, JMJD2A Tudor -13% and G9a inh -3%[59 µM].
`CN(C)S(=O)(=O)c1cccc(NC(=O)COC(=O)/C=C/c2ccco2)c1` gave BAZ2B block inconclusive, HP1b binding inh inconclusive, L3MBTL1 inh inconclusive, Sfp inh -19%, JMJD2A Tudor inconclusive and G9a inh inconclusive.

Screens: PubChem, National Center for Advancing Translational Sciences (NCATS)
